Experimental data as given in PubChem BioAssay (NCI).
Compounds without any hit were thinned out: in the full panel of roughly 83,000, 20% have a hit.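 Growth was measured after 48 h exposure to one concentration of compound in 96-well plates. Values under 10 count as active.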 Calls of active or inactive are those of the source.

How the values were obtained:
Test in all cases: NCI-60 one-dose screen, 48 h (100 = growth as untreated, 0 = no growth, -100 = all killed)
Settings in all cases: 10 µM unless noted
NCI-H23 lung = test system: NCI-H23 lung
NCI-H226 lung = test system: NCI-H226 lung
NCI-H322M lung = test system: NCI-H322M lung
HOP-62 NSCLC = test system: HOP-62 NSCLC
NCI-H460 lung = test system: NCI-H460 lung
HOP-92 NSCLC = test system: HOP-92 NSCLC
NCI-H522 lung = test system: NCI-H522 lung
A549/ATCC NSCLC = test system: A549/ATCC NSCLC
786-0 renal = test system: 786-0 renal
COLO 205 colon = test system: COLO 205 colon

Measured: growth

COC(=O)c1oc2c(C(=O)/C=C/c3ccc(OC)cc3)c(OCCN3CCOCC3)ccc2c1C
inactive: NCI-H23 lung 18.7%
active: NCI-H226 lung -5.76% | NCI-H322M lung 0.995% | HOP-62 NSCLC -6.52% | NCI-H460 lung -20.9% | HOP-92 NSCLC -44.8% | NCI-H522 lung -20% | A549/ATCC NSCLC 2.83% | 786-0 renal -6.7% | COLO 205 colon -20.9%

CC(C)(CCN=C(N)Nc1ccccn1)c1ccc(C(F)(F)F)cc1
active: HOP-92 NSCLC -2.94% | NCI-H522 lung 4.82% | COLO 205 colon -72.8%
inactive: NCI-H23 lung 11.8% | NCI-H226 lung 42.4% | NCI-H322M lung 45.5% | HOP-62 NSCLC 50.4% | NCI-H460 lung 18.3% | A549/ATCC NSCLC 31.2% | 786-0 renal 29.2%

CCCCNc1cc(C(=O)O)cc(S(N)(=O)=O)c1Oc1ccccc1
inactive: NCI-H23 lung 102% | NCI-H226 lung 91% | NCI-H322M lung 101% | HOP-62 NSCLC 101% | NCI-H460 lung 104% | HOP-92 NSCLC 81% | NCI-H522 lung 102% | A549/ATCC NSCLC 105% | 786-0 renal 103% | COLO 205 colon 98.6%

C#C[C@H](O)/C=C/CCCCCCC#C[C@H](O)CC[C@@H](O)C#CCCCCCC/C=C/[C@@H](O)C#C
active: NCI-H522 lung -72.7%
inactive: NCI-H23 lung 51% | NCI-H226 lung 116% | NCI-H322M lung 96.3% | HOP-62 NSCLC 85.3% | NCI-H460 lung 97.4% | HOP-92 NSCLC 11.9% | A549/ATCC NSCLC 91.1% | 786-0 renal 64.6% | COLO 205 colon 79.8%

COCCNC(C(=O)c1ccccc1)c1ccccc1 (stereo not given)
inactive: NCI-H23 lung 103% | NCI-H226 lung 91% | NCI-H322M lung 100% | HOP-62 NSCLC 100% | NCI-H460 lung 108% | HOP-92 NSCLC 85.7% | NCI-H522 lung 107% | A549/ATCC NSCLC 99.8% | 786-0 renal 92.5% | COLO 205 colon 117%

C=C1C(=O)O[C@H]2[C@H]1CC/C(COC(=O)c1cccc3ccccc13)=C\CC[C@@]1(C)O[C@@H]21
inactive: NCI-H322M lung 36.8%
active: NCI-H23 lung 0.789% | NCI-H226 lung -79.9% | HOP-62 NSCLC -45.7% | NCI-H460 lung 7.53% | HOP-92 NSCLC -67.9% | NCI-H522 lung -84.5% | A549/ATCC NSCLC -55% | 786-0 renal -77.9% | COLO 205 colon -70.7%

CCCCCCCCCCCCCCCCCCNCc1ccc(Cl)cc1
active: NCI-H23 lung -65.4% | NCI-H226 lung 4.03% | NCI-H322M lung 9.39% | HOP-62 NSCLC -77.7% | NCI-H460 lung -71.6% | HOP-92 NSCLC -78% | NCI-H522 lung -82.5% | A549/ATCC NSCLC -80.7% | 786-0 renal -75.1% | COLO 205 colon -83.9%

Cc1ccc(-c2cn3cc([N+](=O)[O-])ccc3n2)cc1
inactive: NCI-H23 lung 83.5% | NCI-H226 lung 72.2% | NCI-H322M lung 95.9% | HOP-62 NSCLC 91.4% | NCI-H460 lung 97.6% | HOP-92 NSCLC 110% | NCI-H522 lung 71.3% | A549/ATCC NSCLC 85.5% | 786-0 renal 91.9% | COLO 205 colon 94.4%

Cc1cc(NCCN(C(C)C)C(C)C)nc(/N=C(\N)Nc2ccc(Cl)c(C(F)(F)F)c2)n1
active: NCI-H23 lung -67.1% | NCI-H226 lung -32.1% | NCI-H322M lung -51.9% | HOP-62 NSCLC -95.4% | NCI-H460 lung -84.7% | HOP-92 NSCLC -93.5% | NCI-H522 lung -81.1% | A549/ATCC NSCLC -89.5% | 786-0 renal -99.7% | COLO 205 colon -71.3%

ClC1c2ccccc2CCc2ccccc21
inactive: NCI-H23 lung 89.2% | NCI-H226 lung 96.7% | NCI-H322M lung 94.1% | HOP-62 NSCLC 90% | NCI-H460 lung 114% | HOP-92 NSCLC 82.7% | NCI-H522 lung 76.6% | A549/ATCC NSCLC 93.4% | 786-0 renal 93.5% | COLO 205 colon 96.5%

CC(C)C(=O)Nc1nc2c(s1)CCCc1ccn(S(=O)(=O)c3ccccc3)c1-2
inactive: NCI-H23 lung 86.8% | NCI-H226 lung 94% | NCI-H322M lung 90% | HOP-62 NSCLC 90.6% | NCI-H460 lung 103% | HOP-92 NSCLC 112% | NCI-H522 lung 70.5% | A549/ATCC NSCLC 82.3% | 786-0 renal 89.9% | COLO 205 colon 110%

FC(F)(F)c1cn(CC2CNC2)c2ncnc(Cl)c12
inactive: NCI-H23 lung 104% | NCI-H226 lung 102% | NCI-H322M lung 111% | HOP-62 NSCLC 102% | NCI-H460 lung 105% | HOP-92 NSCLC 114% | NCI-H522 lung 89.7% | A549/ATCC NSCLC 94.3% | 786-0 renal 107% | COLO 205 colon 106%

O=C(Nc1ccc(Cl)c(Cl)c1)Nc1ccc(Cl)c([N+](=O)[O-])c1
active: NCI-H23 lung -14.4% | NCI-H226 lung 1.2% | NCI-H322M lung 6.27% | HOP-62 NSCLC -3.52% | NCI-H460 lung 1.62% | HOP-92 NSCLC -23.2% | NCI-H522 lung -12.7% | A549/ATCC NSCLC 4.45% | 786-0 renal 7.48% | COLO 205 colon -80%

COc1ccc(-c2nn(-c3ccc(NC(=O)c4ccc(Cl)c(C(F)(F)F)c4)cc3)cc2-c2ccncc2)cc1Cl
active: HOP-62 NSCLC -24.9% | HOP-92 NSCLC -0.441% | 786-0 renal -55.7% | COLO 205 colon -19%
inactive: NCI-H23 lung 30.2% | NCI-H226 lung 70.5% | NCI-H322M lung 51.5% | NCI-H460 lung 11.3% | NCI-H522 lung 30.6% | A549/ATCC NSCLC 31%

COc1cccc(/C=N/C(=S)NC2(C)C3CCC(C3)C2(C)C)c1O (stereo not given)
inactive: NCI-H23 lung 94.7% | NCI-H226 lung 93.1% | NCI-H322M lung 73.1% | HOP-62 NSCLC 92% | NCI-H460 lung 60.2% | HOP-92 NSCLC 93.3% | NCI-H522 lung 69.7% | A549/ATCC NSCLC 74.7% | 786-0 renal 88% | COLO 205 colon 89.6%

O=C(/C=C/c1ccccc1)Oc1ccc(/C=C/c2cc(OC(=O)/C=C/c3ccccc3)cc(OC(=O)/C=C/c3ccccc3)c2)cc1
inactive: NCI-H23 lung 102% | NCI-H226 lung 91.4% | NCI-H322M lung 90.6% | HOP-62 NSCLC 82.9% | NCI-H460 lung 100% | HOP-92 NSCLC 95.8% | NCI-H522 lung 77% | A549/ATCC NSCLC 83.9% | 786-0 renal 102% | COLO 205 colon 97.4%

CCCCNC(=O)Oc1ccc(/C(=C(/CC)Cc2ccccc2)c2ccc(OCCCN(C)C)cc2)cc1
inactive: NCI-H23 lung 91.7% | NCI-H226 lung 92.9% | NCI-H322M lung 83.1% | HOP-62 NSCLC 96.1% | NCI-H460 lung 63.7% | HOP-92 NSCLC 43.8% | NCI-H522 lung 88.1% | A549/ATCC NSCLC 69.5% | 786-0 renal 71.2% | COLO 205 colon 20.5%

COc1ccc(SC2c3ccc(O)cc3Oc3nc(N)c(C#N)c(N)c32)cc1 (stereo not given)
inactive: NCI-H23 lung 93.3% | NCI-H226 lung 117% | NCI-H322M lung 79.2% | HOP-62 NSCLC 64.4% | NCI-H460 lung 79.3% | HOP-92 NSCLC 112% | NCI-H522 lung 86.3% | A549/ATCC NSCLC 84.6% | 786-0 renal 81.6% | COLO 205 colon 115%

COc1ccccc1S(=O)(=O)Nc1ccc2c3c(cc(-c4ccoc4)nc13)C(=O)N2C
inactive: NCI-H23 lung 81.2% | NCI-H226 lung 82.7% | NCI-H322M lung 76.2% | HOP-62 NSCLC 52.6% | NCI-H460 lung 70.9% | HOP-92 NSCLC 45.3% | NCI-H522 lung 46.3% | A549/ATCC NSCLC 66.2% | 786-0 renal 53.6% | COLO 205 colon 44.7%

O=C1C(SCCO)=C(SCCO)C(=O)N1c1ccc(-c2ccccc2)cc1
inactive: NCI-H23 lung 88.9% | NCI-H226 lung 74.9% | NCI-H322M lung 124% | HOP-62 NSCLC 91.5% | NCI-H460 lung 108% | HOP-92 NSCLC 39.9% | A549/ATCC NSCLC 105% | 786-0 renal 82.3%
active: NCI-H522 lung -61.3% | COLO 205 colon -56.5%

O=C(O)c1cccc(S(=O)(=O)c2ccccc2)c1
inactive: NCI-H23 lung 96.8% | NCI-H226 lung 96.8% | NCI-H322M lung 98.6% | HOP-62 NSCLC 103% | NCI-H460 lung 100% | HOP-92 NSCLC 82.8% | NCI-H522 lung 93.5% | A549/ATCC NSCLC 102% | 786-0 renal 108% | COLO 205 colon 104%
